The list is not random: actives were taken first. Their share in the collection is about 4.7%.
D1 antag: Antagonist of Human D 1 Dopamine Receptor: qHTS. 3.2% of 360,000 active. activity change, negative = inhibition, % at 10 µM. AID 504652, 2011. HEK293 TREx D1 cells, calcium flux, dopamine EC80; active compounds read low; in the data active = activity change below about -30%; note: % is set by controls: 0 for no effect and ±100 for the full control effect
Target sequence (P21728 whole entry, looked up): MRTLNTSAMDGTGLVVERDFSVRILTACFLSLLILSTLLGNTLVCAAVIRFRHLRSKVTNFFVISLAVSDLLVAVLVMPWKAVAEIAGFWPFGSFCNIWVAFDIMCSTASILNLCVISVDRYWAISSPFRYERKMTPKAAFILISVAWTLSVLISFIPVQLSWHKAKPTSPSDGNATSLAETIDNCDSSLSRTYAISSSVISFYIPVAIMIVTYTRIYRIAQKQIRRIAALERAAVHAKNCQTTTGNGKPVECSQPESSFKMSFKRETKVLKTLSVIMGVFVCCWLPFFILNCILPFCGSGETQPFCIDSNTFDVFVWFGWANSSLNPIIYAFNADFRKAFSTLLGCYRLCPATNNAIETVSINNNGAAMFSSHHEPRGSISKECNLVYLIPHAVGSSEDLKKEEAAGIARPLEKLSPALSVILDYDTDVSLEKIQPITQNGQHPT
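Kinetic fluorescence of a calcium dye serves as the read-out. D1-expressing Hek293 Trex cells, induced overnight at 30 C, are exposed to compound for 180 s before an EC80 dopamine addition, then read 180 s further.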
D1 PAM: Potentiators of Human D1 Dopamine Receptor: qHTS | D(1A) dopamine receptor (Homo sapiens), P21728 | HEK293 TREx D1 cells, calcium flux, dopamine EC20 potentiation | potentiation, % at 10 µM | 0.036% of 360,000 active | AID 504651, 2011; in the data active = potentiation above about 30%; note: 0% is about no effect
TRHR ag: qHTS for Small Molecule Agonists and Allosteric Enhancers of Human TRH Receptor: Primary Screen for Agonists | Thyrotropin-releasing hormone receptor (Homo sapiens), P34981 | TRHR cells, calcium flux fluo-8, FDSS agonist mode | activation, % at 2 µM | 0.18% of 360,000 active; note: 0% is about no effect
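Agonist-mode FDSS calcium read (Ex 480/Em 530, 1 s cycles) in 1536-well TRHR cells with fluo-8 dye, after 10-cycle baseline and 23 nL compound addition; TRH at EC20 (10 nM final) added afterwards for the enhancer phase.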
D1 agonist: Allosteric Agonists of the Human D1 Dopamine Receptor: qHTS; D(1A) dopamine receptor (Homo sapiens), P21728; HEK293 T-REx D1 cells, calcium flux, agonist mode; activation, % at 2 µM; 1% of 360,000 active; AID 504660, 2011; note: 0% is about no effect
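Tetracycline-induced HEK293 TREx D1 cells, force-coupled to calcium signalling, were dye-loaded with a no-wash calcium kit. Compound was pin-added after a 10 s baseline. Fluorescence was read kinetically at 1 cycle/s for 180 s, with calcium rises flagged as agonism.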
TRHR enhancer: qHTS for Small Molecule Agonists and Allosteric Enhancers of Human TRH Receptor: Primary Screen for Enhancers. AID 493056, 2011. 0.66% of 360,000 active. TRHR cells, fluo-8 calcium fluorescence, EC20 TRH enhancement. enhancement, % at 2 µM; in the data active = enhancement above about 30%; note: 0% is about no effect
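Enhancer read-out: after compound pinning and an initial kinetic agonist-mode read, an EC20 of TRH (10 nM final) was injected and fluo-8 calcium signal (Ex 480/Em 530) followed at 1 s/cycle for 100 cycles in TRHR-expressing cells.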
Active calls of the source: *. Cut-off read from the data, not from the text of the source, unless noted: active = activation above about 30%; inactive = the rest.

How did CCN(CC(=O)NC1CCS(=O)(=O)C1)S(=O)(=O)c1cc(C)ccc1C (centres undefined) do in these assays?
D1 antag: -55*; D1 PAM: -12; TRHR ag: 0; D1 agonist: 0; TRHR enhancer: -2

How did COC(=O)c1ccc(NC(=O)Nc2ccc([N+](=O)[O-])cc2)cc1 do in these assays?
D1 antag: -43*; D1 PAM: -7; TRHR ag: 2; D1 agonist: 36*; TRHR enhancer: -1

Results for COc1cc(C2c3c(c(C)c(C)oc3=O)Oc3c(C)c(C)oc(=O)c32)ccc1OS(=O)(=O)c1ccc(C)cc1 ?
D1 antag: 38; D1 PAM: 2; TRHR ag: 0; D1 agonist: 2; TRHR enhancer: -12

Results for COc1cc(C(C)=O)ccc1OCC(=O)Nc1ccc(Cl)c(S(=O)(=O)N2CCOCC2)c1 ?
D1 antag: -9; D1 PAM: 3; TRHR ag: 0; D1 agonist: 2; TRHR enhancer: 18

What do the screens show for `COc1ccc(CCNC(=O)NCc2noc3ccc(C)cc23)c(OC)c1`?
D1 antag: 7; D1 PAM: -3; TRHR ag: 0; D1 agonist: 2; TRHR enhancer: 3

How did CCOc1ccc(N2CC(C(=O)N3CCCC3)CC2=O)cc1 (centres undefined) do in these assays?
D1 antag: -83*; D1 PAM: -4; TRHR ag: 0; D1 agonist: 0; TRHR enhancer: 4

How did COc1cc(-c2noc(-c3cc4cccc(C)c4oc3=O)n2)cc(OC)c1OC do in these assays?
D1 antag: 5; D1 PAM: -4; TRHR ag: -1; D1 agonist: 1; TRHR enhancer: 6

What do the screens show for `CC1CCN(S(=O)(=O)c2cc(C(=O)Nc3ccc(Br)cc3F)n(C)c2)CC1`?
D1 antag: -35*; D1 PAM: -3; TRHR ag: 0; D1 agonist: 8; TRHR enhancer: 0

Results for Cc1cc(C)c(NC(=O)Nc2ccc3snnc3c2)c(C)c1 ?
D1 antag: -29; D1 PAM: -3; TRHR ag: 2; D1 agonist: 29; TRHR enhancer: 8

How did CC1CCN(c2cc(N)c(Cl)cc2[N+](=O)[O-])CC1 do in these assays?
D1 antag: 2; D1 PAM: 0; TRHR ag: 0; D1 agonist: 0; TRHR enhancer: -5

What do the screens show for `CC(C)CCNC(=O)C(=O)Nc1cc2c3c(c1)CCC(=O)N3CCC2`?
D1 antag: 4; D1 PAM: -11; TRHR ag: -1; D1 agonist: 1; TRHR enhancer: 2

Results for COc1cccc(CNCCSc2nnnn2C)c1OCc1ccccc1 ?
D1 antag: 14; D1 PAM: -1; TRHR ag: -1; D1 agonist: 2; TRHR enhancer: 4

What do the screens show for `COc1ccc(CNC(=O)CCn2c(=O)c3cccn3c3ccc(F)cc32)cc1OC`?
D1 antag: -43*; D1 PAM: -4; TRHR ag: 0; D1 agonist: 20; TRHR enhancer: 8

Results for Cc1ccc(NC(=O)COC(=O)Cc2ccsc2)c(C)c1 ?
D1 antag: -34*; D1 PAM: -3; TRHR ag: -2; D1 agonist: 0; TRHR enhancer: 17

How did CCN(CC)c1ccc(/C=C2/SC(=O)N(C(C)C)C2=O)o1 do in these assays?
D1 antag: 19; D1 PAM: -2; TRHR ag: 17; D1 agonist: 59*; TRHR enhancer: -4

Results for CC1CCCN(CCCNC(=O)Cn2ncc3c([nH]c4ccccc43)c2=O)C1 (centres undefined) ?
D1 antag: -12; D1 PAM: 1; TRHR ag: 0; D1 agonist: -1; TRHR enhancer: 8

What do the screens show for `COc1ccc2c(c1)CC(C(=O)NCCN1CCN(c3ccccc3F)CC1)CO2` (centres undefined)?
D1 antag: -40*; D1 PAM: -5; TRHR ag: 0; D1 agonist: 1; TRHR enhancer: 8

How did COc1ccc(Oc2ccc(C(F)(F)F)cc2NC(=O)c2ccc(C)cc2)cc1 do in these assays?
D1 antag: -8; D1 PAM: 5; TRHR ag: -2; D1 agonist: 31*; TRHR enhancer: 8

What do the screens show for `Cc1ccc(-n2cc(-c3ccccc3)c3c(NC4CCCC4)ncnc32)cc1`?
D1 antag: 34; D1 PAM: 2; TRHR ag: 0; D1 agonist: 0; TRHR enhancer: -2

How did COc1ccccc1CNC(=O)C1CCN(S(=O)(=O)N2CCCCC2)CC1 do in these assays?
D1 antag: 7; D1 PAM: -4; TRHR ag: 0; D1 agonist: 1; TRHR enhancer: -2

How did COc1ccc2oc(C(=O)OCC(=O)NC3CCCCC3)c(C)c2c1 do in these assays?
D1 antag: 0; D1 PAM: 1; TRHR ag: 0; D1 agonist: 3; TRHR enhancer: 5

Results for Cc1ccccc1-c1csc2ncnc(Sc3nnnn3C)c12 ?
D1 antag: 2; D1 PAM: 8; TRHR ag: -1; D1 agonist: -1; TRHR enhancer: -1

Results for Cc1cc(N)c(NC2=CC(=O)CC(C)(C)C2)cc1C ?
D1 antag: 15; D1 PAM: 4; TRHR ag: -1; D1 agonist: 31*; TRHR enhancer: 1

Results for COc1cc(/C=C2/SC(=S)N(Cc3ccccc3)C2=O)cc(Cl)c1O ?
D1 antag: -25; D1 PAM: 3; TRHR ag: 159*; D1 agonist: 474*; TRHR enhancer: 92*

Results for CCc1cccc(NC(=O)CSc2nc3ccccc3nc2N2CCCCC2)c1 ?
D1 antag: -5; D1 PAM: 1; TRHR ag: 1; D1 agonist: 4; TRHR enhancer: 7

Results for O=C(OCC(=O)N1CCCC1)c1ccccc1C(=O)c1ccccc1 ?
D1 antag: -2; D1 PAM: 1; TRHR ag: 1; D1 agonist: 2; TRHR enhancer: 2

How did COc1ccc(CCC(=O)NC2CCCc3ccccc32)cc1OC (centres undefined) do in these assays?
D1 antag: 5; D1 PAM: 10; TRHR ag: 2; D1 agonist: 3; TRHR enhancer: -21

How did CNC(=O)c1c(NC(=O)c2ccc(S(=O)(=O)N3CCCC3)cc2)sc2c1CCN(C(C)C)C2 do in these assays?
D1 antag: 4; D1 PAM: -1; TRHR ag: 47*; D1 agonist: 89*; TRHR enhancer: 3

Screens deposited in PubChem by National Center for Advancing Translational Sciences (NCATS).
